Test results as given in PubChem BioAssay (NCATS).
Results filed as inconclusive are left out. Where a call stands in place of a potency, no number is given. Unmarked numbers belong to inactive results. Active and inactive are the calls of the source. Calls come from the whole dose curve; as a rule, active = well fitted activation curve with a large enough effect; inconclusive = small, poorly fitted or top-dose-only effect; inactive = flat fitted curve, though single readings scatter.

Assay: Primary redox qHTS assay for identification of artifact compounds. (AID 1845223)
Details: Amplex Red/HRP redox cycling with DTT, fluorescence; series mostly up to 53.8 µM
Text: PI: Alexander Tropsha Ph.D.
UNC Eshelman School of Pharmacy
University of North Carolina, Chapel Hill, North Carolina
Hits from high-throughput screening (HTS) of chemical libraries are often false positives due to their interference with the assay detection technology. In response to this problem, we generated the largest publicly available library of chemical liabilities and developed a free webtool to predict HTS artifacts, both of which are described herein. More specifically, we generated, curated, and integrated HTS datasets for thiol reactivity, redox activity, and luciferase (firefly and nano) activity. Using these curated datasets, we developed and validated several Quantitative Structure-Interference Relationship (QSIR) models to predict nuisance behavior. […] These models were employed for virtual profiling of the National Center for Advancing Translational Science's (NCATS) in-house library, and 256 compounds for each assay were selected for the experimental validation of nuisance behavior. The BA for these external predictions ranged from 58 to 78% for compounds within the applicability domains of the models. […] The models developed in this study, along with aggregation models previously developed by our group (SCAM Detective) were implemented in "Liability Predictor," an online tool which may be used as part of chemical library design or for triaging HTS hits. Both the models and the curated datasets are publicly available at https://liability.mml.unc.edu/.
SEQUENCE No. (e.g., 1, 2, 3, etc.); […] (e.g., Cells, Incubation, Reagent, etc.); VALUE; DESCRIPTION.
1; Reagent; 3 uL; Amplex Red and HRP mixture.
2; Compounds and control; 16 nL; Kalypsis pin tool (Wako USA) equipped with a 1536-well pin head. […]
6; Detection; Fluorescence, ViewLux microplate reader, 525 nm excitation, 598 nm emission.
NOTES (numbers refer to Sequence numbers above)
1. 3 uL of a mixture containing Amplex Red (25 uM final concentration) and horseradish peroxidase (HRP; 250 mU/mL final concentration) in assay buffer (HBSS) was dispensed into all wells of a 1536-well assay plate (solid-bottom black plate; Greiner Bio One, Monroe, NC).
2. A Wako Pin-tool (Wako Automation, Richmond, VA) was used to transfer 16 nL of compounds (consisting of 7-plates in qHTS format, final concentration range 18.3 nM to 114 uM) or control DA3003 (final concentration range 1.22 nM to 40 uM).
3. 15 min. incubation at room temperature protected from light.
4. 1 uL of DTT (prepared fresh; final concentration 250 uM) was dispensed for a final assay volume of 4 uL.
5. Plates were centrifuged (121xg, 15 seconds) and incubated for 30 minutes at room temperature protected from light.
6. Samples were read for fluorescence (Ex/Em = 525(20)/598(25) nm) on a ViewLux CCD imager (PerkinElmer). Data were normalized to DMSO (0% activity) and DA3003 (10 uM final concentration; 100% activity) and the resulting percent inhibition data were fitted to a 4-parameter Hill equation using NCATS in-house software.

Compound | redox activity (% of DA3003) | Potency
COC1CC(O[C@H]2CC[C@]3(C)C4CC[C@@]5(C)C(=O)[C@]4(CC[C@@H]3C2)CC[C@@H]5C2=CC(=O)OC2)OC(C)C1OC1OC(COC2OC(CO)C(O)C(O)C2O)C(O)C(O)C1O (stereo not given in full) | 13.6% [at 11.5 µM] | –
CC(C)S(=O)(=O)NC[C@H](C)c1ccc(-c2ccc(CCNS(C)(=O)=O)cc2)cc1 | – | inactive
O=C(NCCN1CCN(c2cccc3ccc(O)cc23)CC1)c1ccc(F)cc1 | – | inactive
N#Cc1ccc(N2N=C3c4ccc(C(=O)O)cc4CC[C@@H]3[C@@H]2C2CCCC2)cc1Cl | – | inactive
CC[C@@H]1C[C@]1(NC(=O)[C@@H]1C[C@@H]2CN1C(=O)[C@H](C(C)(C)C)NC(=O)OCC(C)(C)CCCCc1cccc3c1CN(C3)C(=O)O2)C(=O)NS(=O)(=O)C1CC1 | – | inactive
Cn1ncc(Cl)c1-c1cc(C(=O)N[C@H](CN)Cc2ccc(F)c(F)c2)oc1Cl | – | inactive
Cc1ccc(C)c(NC(=O)[C@@H]2CCCN2S(=O)(=O)c2cccc3cccnc23)c1 | – | inactive
C=C1CC2[C@@]3(C)C=CC(=O)C(C)(C)C3=C(O)C(=O)[C@@]2(C)C2(C(=O)OC)C(=O)C(C)OC(=O)[C@@]12C (stereo not given in full) | – | inactive
CN(C)CCCn1cc(C2=C(c3c[nH]c4ccccc34)C(=O)NC2=O)c2ccccc21 | – | inactive
C=C1C(=O)O[C@H]2CC(=C)[C@H]3CC[C@@](C)(O)[C@@H]3CC12 (stereo not given in full) | – | inactive
COc1cc2ncc(-c3ccccc3)nc2cc1OC | – | inactive
CCn1nc(C2CCN(C(=O)CCO)CC2)nc1-c1cnc(N)c(-c2nnc(C(C)(C)C)o2)n1 | – | inactive
CC(C)(C)NC(=O)[C@H]1CC[C@H]2[C@@H]3CC[C@H]4NC(=O)CC[C@]4(C)[C@H]3CC[C@]12C | – | inactive
COc1ccncc1C(=O)NC(=O)Nc1ccc(-c2ccccc2)c(C(F)(F)F)c1 | – | inactive
CC(C)(C)c1ccc(-c2nc3c(N4CCN(Cc5ccc6nccnc6c5)CC4)cccc3[nH]2)cc1 | – | inactive
Cc1noc(-c2ccc(-c3ccc(CC(=O)O)cc3)cc2)c1NC(=O)O[C@H](C)c1ccccc1Cl | – | inactive
O=C(NO)c1cnc(N2CCN(S(=O)(=O)c3ccc4ccccc4c3)CC2)nc1 | – | inactive
Nc1ncnc2c1c(-c1ccc(Cl)cc1)nn2-c1cccc(-c2cnnn2Cc2cccc(-c3ccccc3)c2)c1 | – | inactive
O=C(O)CCc1nccc2c1[nH]c1ccccc12 | – | inactive
CC(C)NC(=O)COc1cccc(-c2nc(Nc3ccc4[nH]ncc4c3)c3ccccc3n2)c1 | – | inactive

Compound | redox activity (% of DA3003) | Potency
C=C1CC[C@@H]2[C@](C)(CO)[C@H](O)CC[C@@]2(C)[C@@H]1CC(O)C1=CCOC1=O (stereo not given in full) | – | inactive
O=S(=O)(NCc1ccccn1)c1ccc(Br)c2ccccc12 | – | inactive
C=CC(=O)Nc1ccc(CN2C(=O)N(c3cc(OC)cc(OC)c3)Cc3cnc(Nc4ccc(N5CCN(C)CC5)cc4)nc32)cc1 | – | inactive
CC1(C)SCCN(S(=O)(=O)c2ccc(Oc3ccncc3)cc2)[C@H]1C(=O)NO | – | inactive
CCOC(=O)c1csc(Nc2ccc(Cl)cc2)n1 | – | inactive
N#CC(CCCN1CCN(/N=C/c2cccnc2)CC1)(c1ccccc1)c1ccccc1 | – | inactive
CC(C)(O)C(=O)N1CCN(c2ccc(C(F)(F)F)c(C3=C(c4c[nH]c5ccccc45)C(=O)NC3=O)c2)CC1 | – | inactive
COc1cc2ncnc(Nc3cccc(I)c3)c2cc1OC | – | inactive
CCNc1nc(Nc2cc(F)c(C(=O)N3CCOCC3)cc2OC)ncc1C(F)(F)F | – | inactive
Cc1[nH]c2ccc(F)cc2c1-c1nc2c3cccnc3c3ncccc3c2[nH]1 | – | inactive
CC(C)=CCCC1(C)C2CCC1(C)C(O)C2 (stereo not given) | – | inactive
COc1c2c(c(C)c3c1C(=O)OC3)O[C@@]1(C)C[C@@H](OC(C)=O)[C@]34O[C@](OC)(CC[C@]3(C)[C@H]1C2)OC4(C)C | – | inactive
Nc1nc(NC2CC2)cc(-c2cccc(Cl)c2Cl)n1 | – | inactive
Cc1cn(CCN2CCN(c3ccccc3-c3cc(C#N)cc(C(=O)NCCCN4CCCC4)c3)CC2)c2ccccc12 | – | inactive
CCN1CCN(Cc2ccc(NC(=O)c3ccc(C)c(Oc4ncnc5[nH]c(C)cc45)c3)cc2C(F)(F)F)CC1 | – | inactive
O=C(Nc1ccccc1C(=O)NC1CCCCNC1=O)c1cc2ccccc2s1 (stereo not given) | – | inactive
Cc1cc(N2CCN(C(=O)Oc3ccc(-c4ccccc4)cn3)CC2)c2ccccc2n1 | – | inactive
CN(C)S(=O)(=O)c1ccc(NC(=S)N2CCC(C(O)(c3ccccc3)c3ccccc3)CC2)cc1 | – | inactive
CC(=O)Nc1nc(C)c(-c2nc(N3CCCC(O)C3)no2)s1 (stereo not given) | – | inactive
C=C1CC[C@@H](O)[C@]2(C)CC[C@H]3C(=C)C(=O)O[C@@H]3[C@@H]12 | – | inactive
